Laboratory results from PubChem BioAssay (EPA / NIEHS).
“And” between values parts separate entries of the source, which are not always exact repeats. Equal entries are not always repeated. Results filed as inconclusive are left out. The source holds several records for some structures; these can differ, active in one and inactive in another. The source made the active and inactive calls. Rule for the calls, unless noted: active = hit-call score of the fitted dose curve at least 0.9, where 1 is the maximum; inactive = score below 0.9.

How the values were obtained:
[1] = molecular target: human Norepinephrine Transporter (NET), SLC6A2 (gene 6530) (UniProt P23975); test: NVS_TR_hNET: NovaScreen (NVS) Transporter Assay for human Norepinephrine Transporter (NET) (AID 2283377; active = hit-call score of the fitted dose curve at least 0.9, where 1 is the maximum;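 note: cell-free membrane protein extracted from CHO cells expressing human NET; displacement of radioligand from human NET seen as loss of scintillation signal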)
Summary of the method: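 In this cell-free binding screen, chemicals at 25 uM (duplicate) compete with a radioligand for CHO-derived human NET over 1 hour, with filter-based radiodetection.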

[2] = STM_H9_OrnCyssISnorm_ratio: Stemina devTOX quickPredict H9 human embryonic stem cell (hESC)-based Assay for Ornithine (ORN):Cystine (CYSS) Ratio (AID 2283714; active = hit-call score of the fitted dose curve at least 0.9, where 1 is the maximum)
Summary of the method: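 H9 hESC, 72h, q24h re-dose; last-day media → acetonitrile deproteinization → UPLC-HRMS. ORN:CYSS ratio from isotope-normalized EIC areas, vs 0.1% DMSO; MTX references on each plate.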

[3] = CCTE_Deisenroth_AIME_384WELL_CTox_Active: Cytotoxicity Assessment (CTOX) in CCTE's 384-well Estrogen Receptor Transactivation Assay with AIME metabolic competence (metabolism positive), Deisenroth Lab (AID 2284037; active = hit-call score of the fitted dose curve at least 0.9, where 1 is the maximum;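 note: chemicals first conditioned 2 h by alginate-bound induced rat liver S9 before cells; activity means signal loss indicating cell death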)
Summary of the method: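 VM7Luc4E2 breast cells received medium pre-incubated 2 h with chemical over alginate microspheres holding induced male Sprague Dawley rat liver S9; viability read 24 h later by protease-substrate fluorescence. Loss of signal, bidirectional fit, 0.002–200 uM.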

[4] = CCTE_Deisenroth_AIME_384WELL_CTox_Inactive: Cytotoxicity Assessment (CTOX) in CCTE's 384-well Estrogen Receptor Transactivation Assay without AIME metabolic competence (metabolism negative), Deisenroth Lab (AID 2284039; active = hit-call score of the fitted dose curve at least 0.9, where 1 is the maximum;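 note: cell viability via live-cell protease substrate cleaved to fluorescent probe; cells exposed 24 h to medium preincubated 2 h with alginate-water beads without S9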)
Summary of the method: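 VM7Luc4E2 cells, metabolism-negative arm: test chemicals (0.002–200 uM, 10 points) pre-incubated 2 h with alginate-water microspheres, then medium transferred to cells for 24 h. Viability read as protease-substrate cleavage to fluorescent probe; loss-of-signal, bidirectional fitting.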

[5] = UKN5_HCS_SBAD2_cell_viability: Viability Assessment in the University of Konstanz (UKN) Leist Lab Neurite Outgrowth Assay in human iPSC-derived immature Dorsal Root Ganglia Neurons (UKN5) (AID 2284056)
Summary of the method: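 iPSC-derived immature peripheral neurons (SBAD2) seeded on Matrigel with CHIR99021, SU5402 and DAPT, dosed 1 h later for 24 h. Viability from Hoechst H-33342 and calcein-AM live staining, high-content imaging; bidirectional fit versus DMSO.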

[6] = UKN5_HCS_SBAD2_neurite_outgrowth: University of Konstanz (UKN) Leist Lab Neurite Outgrowth Assay in human iPSC-derived immature Dorsal Root Ganglia Neurons (UKN5) (AID 2284070); conditions: actives raise or lower the signal
Summary of the method: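 Neurite area from calcein-AM high-content images after 24 h exposure (staining included), with H-33342 for viability, fitted both directions against DMSO. Cells: thawed immature SBAD2 peripheral neurons, 100.000 cells/cm2, with CHIR99021, SU5402, DAPT; dosing 1 h after seeding.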

[7] = UKN2_HCS_IMR90_neural_migration: University of Konstanz (UKN) Leist Lab Neural Crest Cell Migration Assay in human induced IMR90 Pluripotent Stem Cells (UKN2) (AID 2284204); conditions: actives raise or lower the signal
Summary of the method: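 Using a 96-well stopper format with PLO/laminin/fibronectin coating, neural crest cells from iPSC migrate in cytokine-supplemented N2-S medium; after 24 h, chemicals are applied for a further 24 h, then cells are imaged after dye staining.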

[8] = UKN4_HCS_LUHMES_neurite_outgrowth: University of Konstanz (UKN) Leist Lab Neurite Outgrowth Assay in human LUHMES cells (UKN4) (AID 2284206); conditions: actives raise or lower the signal
Summary of the method: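 After 24 h compound treatment beginning shortly after replating of 2-day-differentiated LUHMES cells, calcein-AM and H-33342 live staining allowed high-content imaging of neurite area and viability. Fitted bidirectionally against DMSO.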

[9] = BSK_BT_PBMCCytotoxicity: PBMC Cytotoxicity Assessment in the BioMAP Diversity Plus: BT Assay (AID 2284225); conditions: primary human B cells with PBMC;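 note: PBMC viability measured by Alamar Blue dye reduction fluorescence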
Summary of the method: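 Viability by Alamar Blue reduction (6 h, ex/em 546/580 nm) after 90 h culture of SEB/TSST-1-activated PBMC (20 ng/mL each) given compound 1 h before activation. DMSO served as baseline for curve fitting.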

[10] = read-out: Secreted IgG (sIgG), gene 3500; test: BSK_BT_sIgG: BioMAP Diversity Plus: BT Assay for Secreted IgG (sIgG) Biomarker Activity (AID 2284226); conditions: primary human B cells with PBMC
Summary of the method: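 ELISA quantitation of secreted IgG from human B cells co-cultured with PBMC, sampled 24 h post-dosing. Values fitted relative to DMSO vehicle as baseline, positive fitting direction.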

[11] = read-out: Interleukin 6 (IL6), IL6 (gene 3569); test: BSK_BT_xIL6: BioMAP Diversity Plus: BT Assay for Interleukin 6 (IL6) Biomarker Activity (AID 2284228); conditions: primary human B cells with PBMC
Summary of the method: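 Human B cell/PBMC co-culture; secreted IL-6 quantified by Luminex xMAP 24 h after chemical dosing, fitted relative to DMSO. Parallel PBMC viability by Alamar Blue after 1 h pretreatment, 20 ng/mL SEB and TSST-1, 90 h incubation.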

[12] = read-out: Interleukin 17F (IL17F), IL17F (gene 112744); test: BSK_BT_xIL17F: BioMAP Diversity Plus: BT Assay for Interleukin 17F (IL17F) Biomarker Activity (AID 2284243); conditions: primary human B cells with PBMC
Summary of the method: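 Human PBMC co-cultured with B cells, compound exposure 24 h; secreted IL-17F quantified by Luminex xMAP, referenced to DMSO control. PBMC viability measured in parallel by Alamar Blue reduction.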

[13] = read-out: TIMP metallopeptidase inhibitor 1 (TIMP1), TIMP1 (gene 7076); test: BSK_MyoF_TIMP1: BioMAP Diversity Plus: MyoF Assay for TIMP metallopeptidase inhibitor 1 (TIMP1) Biomarker Activity (AID 2284269); conditions: primary human lung fibroblasts
Summary of the method: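 ELISA quantified TIMP-1 levels after 24 h dosing of primary human lung fibroblasts, with DMSO as baseline. Parallel SRB total protein staining (0.1% SRB after TCA fixation, 560 nm) flagged overt cytotoxicity.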

Measured: AC50

Chain of human Norepinephrine Transporter (NET), SLC6A2 (gene 6530) (P23975 whole entry, looked up): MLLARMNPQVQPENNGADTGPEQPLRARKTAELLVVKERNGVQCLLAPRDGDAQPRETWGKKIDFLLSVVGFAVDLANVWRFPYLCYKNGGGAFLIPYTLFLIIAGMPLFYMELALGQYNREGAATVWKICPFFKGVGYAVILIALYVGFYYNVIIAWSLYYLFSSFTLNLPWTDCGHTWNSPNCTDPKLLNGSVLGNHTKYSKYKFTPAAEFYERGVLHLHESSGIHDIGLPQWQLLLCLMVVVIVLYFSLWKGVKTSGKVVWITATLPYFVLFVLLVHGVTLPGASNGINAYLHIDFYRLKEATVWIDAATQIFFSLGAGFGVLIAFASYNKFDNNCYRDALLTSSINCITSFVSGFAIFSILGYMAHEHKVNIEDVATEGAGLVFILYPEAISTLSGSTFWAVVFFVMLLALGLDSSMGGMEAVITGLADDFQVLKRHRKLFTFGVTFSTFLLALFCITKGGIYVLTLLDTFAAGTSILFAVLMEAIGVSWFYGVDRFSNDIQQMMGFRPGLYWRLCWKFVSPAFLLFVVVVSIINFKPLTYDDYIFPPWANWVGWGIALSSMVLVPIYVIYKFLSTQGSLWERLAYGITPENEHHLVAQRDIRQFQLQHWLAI

Oc1cccc2ccccc12
active: [1] 21 µM | [2] 7.48 µM | [8] 26.3 µM | [11] 0.0576 µM
inactive: all other assays above

CC(=O)OC(C)(C)Cc1ccccc1
inactive: [4]

COc1ccc2ccccc2c1
active: [1] 25 µM

OC(C(F)(F)F)(C(F)(F)F)C(O)(C(F)(F)F)C(F)(F)F
inactive: [11] | [12] | [13]
active: [9] 55.4 µM and 36.9 µM | [10] 9.13 µM and 9.49 µM | [11] 39.5 µM | [12] 13.1 µM | [13] 45.6 µM

CC/C=C\CCO
inactive: [3] | [4]
